In PubChem BioAssay (NCATS):
Inconclusive results are not listed. A number with no mark means an inactive call. Calls of active or inactive are those of the source. Calls follow the shape of the dose curve; as a rule, active = well fitted curve in the direction sought with a large enough effect; inconclusive = small, poorly fitted or top-dose-only effect, or another doubt; inactive = no such curve, though single readings can be large; an effect the other way counts as inactive or inconclusive.

Biological target: Luciferin 4-monooxygenase (Photinus pyralis) (UniProt P08659)
Assay: Biochemical firefly luciferase enzyme assay for NPC (AID 624030); also: nearly all actives have a fitted effect of over 70% in size; also: potency is read from the fitted curve at half-maximal effect;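 as to activity change, negative = inhibition: purified P. pyralis luciferase at 10 nM with luciferin and ATP substrate; 0% = DMSO and -100% = full luciferase inhibition by PTC124 control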
Settings: purified P. pyralis luciferase, luminescence, 5 min; series mostly up to 58.6 µM; activity change, negative = inhibition: at the top concentration
Method in brief: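 Direct inhibition of firefly luciferase enzyme (10 nM final, 50 mM Tris Acetate) assessed by luminescence within 5 minutes. Percent activity scaled between DMSO and PTC124 positive control, with concentration-effect curves classified by fit quality and response.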

Chain of Luciferin 4-monooxygenase (Photinus pyralis) (P08659 whole entry, looked up): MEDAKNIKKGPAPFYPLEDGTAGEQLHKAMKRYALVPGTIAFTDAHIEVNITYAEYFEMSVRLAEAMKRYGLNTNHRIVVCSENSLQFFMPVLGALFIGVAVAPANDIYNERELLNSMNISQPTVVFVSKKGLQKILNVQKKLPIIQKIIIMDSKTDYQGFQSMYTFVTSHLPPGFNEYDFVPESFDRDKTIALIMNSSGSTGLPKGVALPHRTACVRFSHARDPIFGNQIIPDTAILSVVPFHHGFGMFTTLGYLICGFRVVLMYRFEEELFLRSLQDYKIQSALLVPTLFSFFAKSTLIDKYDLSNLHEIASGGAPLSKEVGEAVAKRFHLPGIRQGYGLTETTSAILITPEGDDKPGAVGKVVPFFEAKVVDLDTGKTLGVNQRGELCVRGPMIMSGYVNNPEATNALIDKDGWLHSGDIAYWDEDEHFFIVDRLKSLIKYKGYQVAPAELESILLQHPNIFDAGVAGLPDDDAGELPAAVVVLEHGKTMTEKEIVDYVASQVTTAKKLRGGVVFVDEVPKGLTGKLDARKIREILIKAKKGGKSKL

Structure (SMILES)	activity change, negative = inhibition	Potency
CCN(CC)CCc1c[nH]c2ccccc12	-1.42% [at 215 µM]	
CCc1cc2c(s1)-n1c(C)nnc1CN=C2c1ccccc1Cl	-1.85%	
COc1ccc2c(c1OC)C(=O)O[C@H]2[C@@H]1c2cc3c(cc2CCN1C)OCO3	-0.127%	
COc1cccc(C(=O)CCN[C@@H](C)[C@H](O)c2ccccc2)c1	-13.9%	
O=c1oc2ccccc2c(O)c1Cc1c(O)c2ccccc2oc1=O	-15.9% [at 24.9 µM]	
O=C(Nc1ccc(Br)cc1)c1cc(Br)cc(Br)c1O		11.4 µM (active)
CNCC(=O)c1ccc(O)c(O)c1	-1.87%	
O=C1Nc2ccc(Cl)cc2C(c2ccccc2Cl)=NC1O (stereo not drawn)	1.56%	
COc1cc(CC(C)N)cc(OC)c1OC (stereo not drawn)	1.16% [at 123 µM]	
CN1C(=O)C(O)N=C(c2ccccc2)c2cc(Cl)ccc21 (stereo not drawn)	-0.128%	

System: not listed separately
Assay: S16 Schwann cell viability assay (CellTiter-Glo assay) (AID 624031);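 also: native untransfected S16 rat Schwann cells; cellular ATP luminescence as a viability measure; plate controls were DMSO-treated cells for no effect and cell-free wells for full effect; nearly all actives have a fitted effect of over 70% in size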
Settings: S16 rat Schwann cells viability, 24 h; series mostly up to 57.5 µM; activity change, negative = cytotoxicity: at the top concentration
Method in brief: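 Following overnight culture in 10% FBS DMEM, parental S16 rat Schwann cells are dosed for 24 h at 37 °C. Viability is read as CellTiter-Glo luminescence and expressed as % activity relative to DMSO (0%) and no-cell wells.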

Structure (SMILES)	activity change, negative = cytotoxicity
CC(C)(C)c1ccc(O)cc1	14.5%
CN1C(=O)COc2c(C(=O)NC3CN4CCC3CC4)cc(Cl)cc21 (stereo not drawn)	11.2%
Cc1ncsc1CCCl	8.12%
c1ccc2c(c1)sc1ccccc12	9.47%
O=C1Nc2ccc(Cl)cc2C(c2ccccc2)=NC1O (stereo not drawn)	2.99%
COc1ccc2c(c1OC)C(=O)O[C@H]2[C@@H]1c2cc3c(cc2CCN1C)OCO3	1.12%
O=c1oc2ccccc2c(O)c1Cc1c(O)c2ccccc2oc1=O	1.21% [at 25.7 µM]
C[C@]12CC[C@@H]3c4ccc(OC(=O)N(CCCl)CCCl)cc4CC[C@H]3[C@@H]1CC[C@@H]2O	2.91%
CN1C(=O)C(O)N=C(c2ccccc2)c2cc(Cl)ccc21 (stereo not drawn)	3.3%

System: not listed separately
Assay: S16 Schwann cell PMP22 intronic element firefly luciferase assay (AID 624032);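 also: plate controls were DMSO for no effect and PTC124 positive control mean for full effect; nearly all actives have a fitted effect of over 30% in size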
Settings: S16 rat Schwann cells, PMP22 element FLuc, 24 h; series mostly up to 57.5 µM; activity change, negative = inhibition: at the top concentration
Method in brief: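 Luciferase reporter of PMP22 intronic-element expression in stably transfected S16 rat Schwann cells, read by ONE-Glo luminescence after 24 h compound exposure at 37 C. Activity scaled between DMSO (0%) and positive-control PTC124; concentration-effect curves quality-classified.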

Structure (SMILES)	activity change, negative = inhibition
CC(C)(C)c1ccc(O)cc1	-13.2%
CC(C)COC(=O)c1ccc(N)cc1	134%
CN1C(=O)COc2c(C(=O)NC3CN4CCC3CC4)cc(Cl)cc21 (stereo not drawn)	0.287%
Cc1ncsc1CCCl	-7.16%
c1ccc2c(c1)sc1ccccc12	-11.9%
Cn1c(=O)c2[nH]cnc2n(C)c1=O	2.72%
Clc1ccc2c(c1)C(c1ccccc1)=NCc1nncn1-2	-7.97%
O=C1Nc2ccc(Cl)cc2C(c2ccccc2)=NC1O (stereo not drawn)	-18.6%
CN=C(NC#N)NCCSCc1nc[nH]c1C	23.2%
COc1ccc2c(c1OC)C(=O)O[C@H]2[C@@H]1c2cc3c(cc2CCN1C)OCO3	-1.44%
COCCCOc1ccnc(CS(=O)c2nc3ccccc3[nH]2)c1C (stereo not drawn)	87.9%
C=CCc1ccc(O)c(OC)c1	19.1%
O=c1oc2ccccc2c(O)c1Cc1c(O)c2ccccc2oc1=O	-19.3% [at 25.7 µM]
C[C@]12CC[C@@H]3c4ccc(OC(=O)N(CCCl)CCCl)cc4CC[C@H]3[C@@H]1CC[C@@H]2O	-5.63%
O=C(Nc1ccc(Br)cc1)c1cc(Br)cc(Br)c1O	-9.04%
O=C(O[C@H]1CN2CCC1CC2)N1CCc2ccccc2[C@@H]1c1ccccc1	57.1%
O=C1Nc2ccc(Cl)cc2C(c2ccccc2Cl)=NC1O (stereo not drawn)	10.9%
NC(=O)CC[C@@H]1NC(=O)[C@H](Cc2ccccc2)NC(=O)[C@H](Cc2ccc(O)cc2)NC(=O)[C@@H](N)CSSC[C@@H](C(=O)N2CCC[C@H]2C(=O)N[C@@H](CCCN=C(N)N)C(=O)NCC(N)=O)NC(=O)[C@H](CC(N)=O)NC1=O	-21.9%
CN1C(=O)C(O)N=C(c2ccccc2)c2cc(Cl)ccc21 (stereo not drawn)	-18.6%
